In PubChem BioAssay AID492952 (Southern Research Specialized Biocontainment Screening …, 2010):
About 1,500 (65%) of roughly 2,300 compounds were called active. No rule for the calls is given here. So high a share suggests a set chosen from earlier hits. Some of the results follow. Measured potencies and affinities stand elsewhere.

Assay: replicating M. tuberculosis growth inhibition, dose response, non-replicating M. tuberculosis project, H37Rv (AID 492952);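 also: Mycobacterium tuberculosis grown in culture; growth inhibition read after a week of incubation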
Conditions: series mostly up to 50 µM

| SMILES | outcome |
| --- | --- |
| O=C(COC(=O)c1ccc(Br)o1)NC1CCCCC1 | inactive |
| Oc1ccc2cc(Br)ccc2c1CN1CCCC1 | inactive |
| Nc1c(Cl)cc(Cl)cc1C(=O)OCC(=O)N1CCCC1 | inactive |
| CCCOC(=O)NC1CCS(=O)(=O)C1 (stereo unspecified) | inactive |
| CCCCN(C/C=C/c1ccccc1OC)Cc1ccccc1 | inactive |
| CCOC(=O)C1CCN(Cc2ccc(-c3ccccc3)cc2)CC1 | inactive |
| CC(C)N=C1SC(CC(=O)Nc2ccccc2)C(=O)N1C(C)C (stereo unspecified) | inactive |
| O=C(COC(=O)c1ccccc1Br)Nc1ccccc1F | inactive |
| Fc1ccc(-c2nnc(-c3ccc(F)cc3)o2)cc1 | inactive |
| CCOC(=O)C1=C(C)NC(=O)NC1c1ccc(-c2ccc(F)cc2)o1 (stereo unspecified) | inactive |
| CCC(=O)c1ccc(OC(=O)c2ccc(Br)o2)cc1 | inactive |
| CCC(C)(C)NC(=O)c1ccc(Br)o1 | inactive |
| O=C(NC1CCCC1)c1nc2c(nnn2Cc2cccc(Cl)c2)c(=O)[nH]1 | inactive |
| NC(=O)c1cccnc1Nc1cccc(F)c1 | inactive |
| COc1ccc(O)c(C(=O)CC(=O)c2ccc(F)cc2)c1 | inactive |
| c1ccc(-c2noc(CC3CCCCC3)n2)nc1 | inactive |
| Sc1oc(-c2ccccc2)cc1C=Nc1ccccc1 | inactive |
| COc1ccc(NC(=O)CO/N=C2/CCCc3nonc32)c(OC)c1 | inactive |
| O=C(N/N=C/c1ccccc1O)c1cccc(C(F)(F)F)c1 | inactive |
| O=C(N/N=C/c1cc(Br)cc(Br)c1O)c1cccc(N2CCCC2=O)c1 | inactive |
| O=C(COC(=O)c1ccccc1)NC12CC3CC(CC(C3)C1)C2 | inactive |

| SMILES | outcome |
| --- | --- |
| CCCNC(=O)OCC12CC3CC(CC(C3)C1)C2 | inactive |
| CCCCCCCC(=O)N/N=C(\C)c1ccc(O)cc1O | inactive |
| CSC1=N/C(=C\c2ccc(Br)o2)C(=O)S1 | inactive |
| CC(=O)Nc1cccc(-c2nc3ccccc3c(=O)o2)c1 | inactive |
| O=C(NNC1CC(=O)N(c2ccccc2)C1=O)c1ccco1 (stereo unspecified) | inactive |
| O=C(N/N=C/c1cn[nH]c1-c1ccccc1)c1ccco1 | inactive |
| N[C@@H](Cc1ccccc1)c1nnc(SC/C=C/c2ccccc2)o1 | inactive |
| O=C(NCCc1ccccc1)c1nc(-c2cccs2)no1 | inactive |
| O=[N+]([O-])c1cncc([N+](=O)[O-])c1Nc1cccc(O)c1 | inactive |
| O=S(=O)(NCc1cccnc1)c1ccc(Cl)c(Cl)c1Cl | inactive |
| Clc1ccc(SCCOCCN2CCc3ccccc3C2)cc1 | inactive |
| Clc1ccc(OCCCCN2CCc3ccccc3C2)cc1 | inactive |
| CC1=NN(C(=O)c2ccccc2)C(O)(c2ccc(Br)cc2)C1 (stereo unspecified) | inactive |
| CC1=NN(C(=O)c2ccccc2Cl)C(O)(c2ccccc2)C1 (stereo unspecified) | inactive |
| CCOc1ccc(N2CC(=O)Nc3ccccc3NCC2=O)cc1 | inactive |
| CCc1ccc(N2C(=O)CC(N3CCC(C(=O)OC)CC3)C2=O)cc1 (stereo unspecified) | inactive |
| COc1ccc(OC(=O)C2CC(=O)N(c3ccc(C)cc3)C2)cc1 (stereo unspecified) | inactive |
| CCCOc1ccc(N2C(=O)CC(N3CCCC(C(=O)N4CCCC4)C3)C2=O)cc1 (stereo unspecified) | inactive |
| CCCCCCOc1ccc(N2C(=O)CC(N3CCN(C(=O)c4ccco4)CC3)C2=O)cc1 (stereo unspecified) | inactive |
| C#CCOc1coc(COC(=O)c2ccccc2)cc1=O | inactive |
| CSC1=N/C(=C\c2ccc3c(c2)OCO3)C(=O)S1 | inactive |

| SMILES | outcome |
| --- | --- |
| O=C1CC(N2CCC(c3nc4ccccc4o3)CC2)C(=O)N1 (stereo unspecified) | inactive |
| NC(=O)/C(=N\OC(=O)c1ccco1)c1nc(-c2ccc(Br)cc2)cs1 | inactive |
| Cc1[nH]n(-c2ccccc2)c(=O)c1C=Nc1cnc2ccccc2c1 | inactive |
| C/C(=N\NC(=O)CCc1ccccc1)C1C(=O)c2ccccc2C1=O | inactive |
| CC(C)(C)c1ccc(S(=O)(=O)NNC(=O)c2cc3ccccc3[nH]2)cc1 | inactive |
| Cc1ccc(S(=O)(=O)NCc2ccc(C(=O)NCCCN3CCC(Cc4ccccc4)CC3)cc2)cc1 | inactive |
| CN(C)CCC(=O)N1c2ccccc2Sc2ccc(C(F)(F)F)cc21 | inactive |
| Oc1ccc(Br)cc1-c1ccn[nH]1 | inactive |
| CC(NC(=O)c1cc2ccccc2oc1=O)c1ccccc1 (stereo unspecified) | inactive |
| Cc1ccc(C(C)NC(=O)c2cc3ccccc3oc2=O)cc1C (stereo unspecified) | inactive |
| O=C(NC1CCOc2ccccc21)c1ccc(Cl)nc1 (stereo unspecified) | inactive |
| CCOc1ccc(NC(=O)COc2ccc3c(c2)OCO3)cc1 | inactive |
| O=C(Nc1ccc([N+](=O)[O-])cc1)c1ccc(Cn2cc([N+](=O)[O-])cn2)cc1 | inactive |
| C=CCOc1ccc(CNCCO)cc1OCC | inactive |
| CC(C)(C)c1cc(CN2CCN(CCO)CC2)cc(C(C)(C)C)c1O | inactive |
| CCn1c(O)c(C(=O)CC2NCCc3ccccc32)c(=O)n(CC)c1=S (stereo unspecified) | inactive |
| O=C(NNc1nc2ccccc2s1)Nc1ccc(F)cc1 | inactive |
| Cc1ccc(CNC(=O)c2cnccn2)cc1 | inactive |
| Cc1ccc2nc(NC(=O)COC(=O)c3ccc(Br)o3)sc2c1 | inactive |
